Experimental findings from PubChem BioAssay are described below.

Each structure is given as a SMILES string. Calls of active or inactive are those of the source.

Test [1] concerns PRMT1 (protein arginine N-methyltransferase 1). Nature of the test: small molecules binding arginine methyltransferase PRMT1 – biochemical, small-molecule microarray, 635 nm fluorescence, primary screen (AID 1088).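 Also: binding of Prmt1 protein to compounds spotted on small-molecule microarray slides.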 As to conditions: higher = more signal.
Test [2] is described as follows: growth effects on S. cerevisiae YJM789 – YJM789 clinical isolate, OD600, 24 h, basal, primary screen (AID 1089).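 Also: growth of clinical yeast isolate S. cerevisiae YJM 789 seeded 1000 cells per well; test concentration not given here.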 Particulars: higher = more signal, called active from +8 up or from −8 down.
The nature of test [3]: S. pombe growth modifiers, basal conditions – strain 972, OD600, 24 h, no modulator, primary screen (AID 1090).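 Also: basal condition with compound alone and no growth modifier present; test concentration not given here.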 As to conditions: S. pombe 972 growth, higher = more signal, called active from +8 up or from −8 down.
Test [4] in a line: budding yeast growth modifiers under rapamycin – strain BY4716, OD600, 96 h, primary screen (AID 1091). Also: test concentration not given here. As to conditions: S. cerevisiae BY4716 + rapamycin, higher = more signal, called active from +8 up or from −8 down.
For test [5], the target named is Torsin-1A-interacting protein 2 (Homo sapiens) (UniProt Q8NFQ8). Description: small molecules binding lysate-expressed LULL1 – cell lysate, human LULL1 lysate, 635/667 nm fluorescence, primary screen (AID 1092).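 Also: probe is lysate of COS7 cells overexpressing human LULL1; score merges per-feature 667 nm fluorescence with signal-to-noise.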 As to conditions: small-molecule microarray, hLULL1 lysate binding, 635 nm fluorescence; higher = more signal.
The nature of test [6]: optical density change of DRC41 E. coli – strain DRC41, OD650, 24 h, E. coli filamentation project, primary screen (AID 1093).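 Also: MC1000 strain lacking acrAB efflux and sulA so SOS filamentation is blocked; test concentration not given here.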 As to conditions: E. coli DRC41 growth, higher = more signal, called active from +8 up or from −8 down.
A short description of test [7]: probe aLefty2 binding to arrayed compounds – biochemical, biotinylated probe, 635/667 nm fluorescence, primary screen (AID 1094).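 Also: score merges spot fluorescence near 667 nm with spot signal-to-noise ratio.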 Particulars: small-molecule microarray, higher = more signal.
Test [8] relates to Noggin (protein binding on small-molecule microarray). Nature of the test: small molecules binding Noggin protein – biochemical, 635/667 nm fluorescence, primary screen (AID 1095).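 Also: score merges 667 nm feature fluorescence with signal to noise over triplicate slides.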 Particulars: 635 nm fluorescence, higher = more signal.
The target of test [9] is Neurogenic locus notch homolog protein 3 (Homo sapiens) (UniProt Q9UM47). Description: small molecules binding NOTCH3 protein – biochemical, 635/667 nm fluorescence, primary screen (AID 1096). As to conditions: small-molecule microarray, 635 nm fluorescence, higher = more signal.
A short description of test [10]: probe aEGFR binding to arrayed compounds – biochemical, biotinylated probe, 635/667 nm fluorescence, primary screen (AID 1097).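 Also: probe is a biotinylated anti-EGFR antibody binding compounds printed on slides; score combines fluorescence near 667 nm and signal to noise of each spot.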 As to conditions: small-molecule microarray, higher = more signal.

Torsin-1A-interacting protein 2 (Homo sapiens), sequence (Q8NFQ8 whole entry, looked up): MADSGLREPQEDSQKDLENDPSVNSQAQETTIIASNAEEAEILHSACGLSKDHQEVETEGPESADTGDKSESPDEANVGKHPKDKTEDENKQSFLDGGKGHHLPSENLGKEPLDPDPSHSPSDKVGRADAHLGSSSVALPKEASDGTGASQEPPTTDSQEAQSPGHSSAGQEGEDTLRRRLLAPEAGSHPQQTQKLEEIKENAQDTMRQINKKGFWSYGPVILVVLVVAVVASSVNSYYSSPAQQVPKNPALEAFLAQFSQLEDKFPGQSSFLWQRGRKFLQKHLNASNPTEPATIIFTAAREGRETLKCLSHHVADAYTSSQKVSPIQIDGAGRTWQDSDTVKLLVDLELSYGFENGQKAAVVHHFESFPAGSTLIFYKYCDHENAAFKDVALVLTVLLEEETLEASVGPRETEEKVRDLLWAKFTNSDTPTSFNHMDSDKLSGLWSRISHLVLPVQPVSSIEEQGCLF
Neurogenic locus notch homolog protein 3 (Homo sapiens), sequence (Q9UM47 whole entry, looked up): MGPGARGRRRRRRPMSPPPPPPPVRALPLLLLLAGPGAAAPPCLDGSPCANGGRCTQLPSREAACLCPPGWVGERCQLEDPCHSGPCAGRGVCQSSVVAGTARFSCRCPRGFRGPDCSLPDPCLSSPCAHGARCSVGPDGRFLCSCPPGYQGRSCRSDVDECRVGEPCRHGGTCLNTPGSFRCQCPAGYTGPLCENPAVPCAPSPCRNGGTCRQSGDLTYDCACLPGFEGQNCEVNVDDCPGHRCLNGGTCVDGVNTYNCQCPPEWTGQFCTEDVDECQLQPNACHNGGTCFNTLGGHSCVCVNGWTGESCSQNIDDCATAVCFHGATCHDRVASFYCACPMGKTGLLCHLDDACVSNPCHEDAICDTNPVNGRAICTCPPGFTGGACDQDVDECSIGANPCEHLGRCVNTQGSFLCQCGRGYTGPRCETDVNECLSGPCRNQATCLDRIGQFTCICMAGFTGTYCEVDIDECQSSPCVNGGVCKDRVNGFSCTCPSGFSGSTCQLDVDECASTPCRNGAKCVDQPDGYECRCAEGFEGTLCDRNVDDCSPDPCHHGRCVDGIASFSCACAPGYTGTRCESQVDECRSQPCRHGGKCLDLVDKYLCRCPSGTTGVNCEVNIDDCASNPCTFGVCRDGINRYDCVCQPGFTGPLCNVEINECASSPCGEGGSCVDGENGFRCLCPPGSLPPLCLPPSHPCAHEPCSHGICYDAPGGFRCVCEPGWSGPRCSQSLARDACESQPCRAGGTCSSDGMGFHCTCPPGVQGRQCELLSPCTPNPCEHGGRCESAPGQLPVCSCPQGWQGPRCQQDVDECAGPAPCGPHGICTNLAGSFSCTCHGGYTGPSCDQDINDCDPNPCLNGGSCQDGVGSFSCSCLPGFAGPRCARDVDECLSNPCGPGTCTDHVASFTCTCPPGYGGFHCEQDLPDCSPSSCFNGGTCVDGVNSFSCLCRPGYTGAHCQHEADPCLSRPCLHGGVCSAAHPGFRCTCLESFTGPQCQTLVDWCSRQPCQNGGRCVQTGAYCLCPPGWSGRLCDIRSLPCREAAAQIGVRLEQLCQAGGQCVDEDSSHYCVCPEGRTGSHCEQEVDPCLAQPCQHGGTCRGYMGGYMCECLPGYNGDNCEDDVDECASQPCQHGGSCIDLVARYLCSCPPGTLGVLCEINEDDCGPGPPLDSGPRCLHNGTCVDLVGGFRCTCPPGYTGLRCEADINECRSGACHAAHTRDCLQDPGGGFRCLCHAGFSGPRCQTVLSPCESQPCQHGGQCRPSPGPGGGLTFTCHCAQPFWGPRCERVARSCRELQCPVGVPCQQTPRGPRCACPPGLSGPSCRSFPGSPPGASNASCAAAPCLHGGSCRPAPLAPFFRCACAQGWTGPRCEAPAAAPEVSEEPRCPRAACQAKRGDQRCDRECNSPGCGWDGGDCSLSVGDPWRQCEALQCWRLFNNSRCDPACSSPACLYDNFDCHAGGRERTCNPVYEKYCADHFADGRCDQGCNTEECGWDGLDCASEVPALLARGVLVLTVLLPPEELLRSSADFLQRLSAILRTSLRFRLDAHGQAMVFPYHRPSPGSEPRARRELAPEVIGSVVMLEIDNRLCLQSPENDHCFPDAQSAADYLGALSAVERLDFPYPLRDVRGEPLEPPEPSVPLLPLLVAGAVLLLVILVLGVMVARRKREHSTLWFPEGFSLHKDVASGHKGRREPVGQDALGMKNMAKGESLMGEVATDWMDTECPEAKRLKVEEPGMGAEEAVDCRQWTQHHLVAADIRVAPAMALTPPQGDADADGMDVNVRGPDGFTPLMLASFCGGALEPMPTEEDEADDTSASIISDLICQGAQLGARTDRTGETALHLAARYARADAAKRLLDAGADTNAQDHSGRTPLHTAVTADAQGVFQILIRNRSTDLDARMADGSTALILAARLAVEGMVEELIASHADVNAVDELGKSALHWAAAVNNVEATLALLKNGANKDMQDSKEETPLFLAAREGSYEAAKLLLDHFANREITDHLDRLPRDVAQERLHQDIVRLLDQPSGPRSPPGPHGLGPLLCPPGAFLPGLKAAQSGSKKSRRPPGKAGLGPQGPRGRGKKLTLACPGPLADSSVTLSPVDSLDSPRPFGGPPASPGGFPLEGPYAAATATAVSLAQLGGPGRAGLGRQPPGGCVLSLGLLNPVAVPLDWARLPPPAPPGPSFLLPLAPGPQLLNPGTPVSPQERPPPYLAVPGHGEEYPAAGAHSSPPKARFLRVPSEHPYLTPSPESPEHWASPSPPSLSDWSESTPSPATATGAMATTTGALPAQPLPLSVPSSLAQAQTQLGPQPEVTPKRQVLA

Turning to `CCOC(=O)NN=C1C[C@@H](O)[C@@H](O)[C@@H]2[C@@H]3C(=O)N(C4CCCCC4)C(=O)[C@@H]3CC[C@H]12`, the composite z-score is 0.314 in [1]; 0.746 in test [5]; -0.139 in [7]; 0.315 in test [8]; 0.213 in test [9]; -0.0776 in [10]. Besides, the z-score in test [2] was 0.351 (inactive); in test [3] it was 0.458 (inactive); in test [4], 0.529 (inactive); in test [6] it was -0.931 (inactive).

Regarding `O=C1C[C@]2(c3ccc([N+](=O)[O-])cc3)C(=O)N(CCN3CCOCC3)c3cc(CO)ccc3[C@H]2N1CC12CC3CC(CC(C3)C1)C2`, the composite z-score in [1] was -0.286; in test [5] it was 1.81; in test [7] it was 0.0023; in [8], -0.323; in test [9], 0.111; in [10], -0.156. Also, the z-score was -1.31 (inactive) in test [2], -0.324 (inactive) in test [3], -2.77 (inactive) in test [4] and 0.679 (inactive) in [6].

On to `CC[C@@H](c1ccccc1)n1c(=O)n2n(c1=O)[C@H]1[C@H](O)[C@@H]3O[C@@H]3C(=NOCC=C(C)CCC=C(C)C)[C@H]1CC2`, for which the composite z-score was 1.23 in [1]; 1.54 in [5]; -0.137 in test [7]; 1.33 in test [8]; 0.955 in [9]; 0.14 in [10]. The z-score in test [2] was 0.676 (inactive); in [3], 0.052 (inactive); in [4], 1.28 (inactive); in test [6], -0.327 (inactive).

As for `COC(=O)[C@]1(CO)N=C(c2ccc(OCCCO)cc2)O[C@@H]1c1ccccc1N=[N+]=[N-]`, the composite z-score is 1.53 in test [1]; 3.19 in test [5]; -0.0639 in [7]; 1.82 in [8]; 0.298 in test [9]; -0.162 in test [10]. Moreover, the z-score in test [2] is -0.726 (inactive); in test [3], -0.683 (inactive); in test [4], -1.12 (inactive); in test [6] it was 0.269 (inactive).

In the case of `O=C1CCCC2OC12C(O)CCc1ccccc1` (stereo not given), the composite z-score was -0.071 in [1]; -0.0258 in [5]; -0.215 in [7]; 0.373 in test [8]; 0.0248 in test [9]; 0.395 in test [10]. Further, the z-score was 0.238 (inactive) in [2], 0.211 (inactive) in test [3], 0.164 (inactive) in [4] and 0.454 (inactive) in test [6].

On to `O=C1[C@H]2[C@H]3[C@H](O)[C@H](O)CC(=NO[C@@H]4O[C@H](CO)[C@@H](O)[C@H](O)[C@H]4O)[C@H]3CC[C@H]2C(=O)N1Cc1ccc2c(c1)OCO2`, for which the composite z-score in [1] is 0.661; in [5] it was 2.14; in test [7] it was 0.0835; in test [8], -0.246; in test [9], -0.133; in test [10] it was -0.17. The z-score in test [2] was 0.827 (inactive); in [3], 0.918 (inactive); in test [4], -0.297 (inactive); in test [6], 0.529 (inactive).
